Results published in paper PMC7826789 (International Journal of Molecular Sciences, 2021).

system: NLK

Kinases covered, NLK:
Fc1ccc(-c2nn3ccccc3c2-c2ccncc2)cc1 [GW434756X]
O=C(O)/C=C/C(=O)O.OCCCNc1nccc(-c2c(-c3ccc(F)cc3)nn3cc(C(F)(F)F)ccc23)n1 [GW569293E]
O=C(Nc1n[nH]c2cc(-c3cccc(F)c3)ccc12)C1CC1 [SB-735464]

system: NTRK1

Kinases covered, NTRK1:
COc1ccccc1-c1cc(/C=C2\C(=O)Nc3ncc(Br)cc32)cc(Br)c1O [GW442130X]
Cc1cn(-c2cc(NC(=O)c3ccc4c(c3)CN(c3cncnc3)C[C@@H]4C)cc(C(F)(F)F)c2)cn1 [D2202-1]
Nc1ncnc2occ(-c3ccc(NC(=O)Nc4cc(C(F)(F)F)ccc4F)cc3)c12 [GW770249X]
